PLK1 PBD inh – inhibitors of human PLK1 polo-box domain binding | P53350 | Plk1 PBD binding of FITC phosphopeptide, fluorescence polarization | Potency, µM, inactives show max response, negative = inhibition, most hits filed as inhibitors | 2.8% of 360,000 active | AID 720504; further: series mostly up to about 57 µM; nearly all actives have a fitted effect of over 65% in size
Sfp PPTase inh – Sfp phosphopantetheinyl transferase inhibition. Biochemical Sfp PPTase activity, qHTS. Potency, µM, without a hit: largest response in the series, negative = inhibition, most hits filed as inhibitors. 3.5% of 310,000 active;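 further: the enzyme is Sfp with the accession as filed and its product quenches rhodamine fluorescence; 0% = enzyme reaction without inhibitor and -100% = no enzyme wells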
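After 15 min at room temperature with compound, 15 nM Sfp received 5 uM rhodamine-CoA plus 12.5 uM BHQ-2-ybbR (50 mM Hepes pH 7.6, 10 mM MgCl2). Rate came from the fluorescence difference over 30 min, ex 525/em 598 nm.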
ALOX12 inh – blocks human arachidonate 12S-lipoxygenase | P18054 | purified 12hLO, xylenol orange hydroperoxide absorbance | Potency, µM (top dose mostly 108 µM), for the others: at the highest dose activity change, negative = inhibition, usual class: inhibitors | 1.1% of 580,000 active | AID 1671190
Target sequence (P18054 whole entry, looked up): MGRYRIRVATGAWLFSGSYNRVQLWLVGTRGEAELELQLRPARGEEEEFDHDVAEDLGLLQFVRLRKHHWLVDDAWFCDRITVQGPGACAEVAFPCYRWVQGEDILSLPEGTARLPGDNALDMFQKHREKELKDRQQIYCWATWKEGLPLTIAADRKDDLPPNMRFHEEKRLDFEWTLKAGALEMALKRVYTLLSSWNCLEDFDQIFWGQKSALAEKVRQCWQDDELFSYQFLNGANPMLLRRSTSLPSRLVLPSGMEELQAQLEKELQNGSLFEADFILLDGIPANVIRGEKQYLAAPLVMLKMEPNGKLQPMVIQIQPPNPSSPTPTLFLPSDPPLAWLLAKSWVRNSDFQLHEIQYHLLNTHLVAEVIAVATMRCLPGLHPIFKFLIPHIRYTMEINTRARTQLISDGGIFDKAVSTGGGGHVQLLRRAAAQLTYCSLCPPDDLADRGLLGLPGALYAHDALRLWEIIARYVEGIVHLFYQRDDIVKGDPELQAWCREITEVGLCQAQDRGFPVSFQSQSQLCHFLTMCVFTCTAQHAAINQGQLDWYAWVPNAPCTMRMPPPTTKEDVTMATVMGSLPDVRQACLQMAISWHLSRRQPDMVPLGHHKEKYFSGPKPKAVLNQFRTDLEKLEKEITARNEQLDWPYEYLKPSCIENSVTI
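Purified human 12hLO at 150 nM in 25 mM Hepes, 0.01% Triton X-100, pH 7.0, preincubated 15 min at room temperature with compound. Reaction started with 40 uM arachidonic acid, 30 min at room temperature. Hydroperoxide measured by Fe-xylenol orange, 573/405 nm absorbance ratio.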
VDR inhibitor – inhibitors of human vitamin D receptor; VDR-SRC2-3 peptide fluorescence polarization, 2 h; Potency, µM, for inactives: max response, negative = inhibition, actives largely listed as inhibitors; 0.93% of 400,000 active; AID 504847
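Fluorescence polarization assay of small-molecule disruption of VDR binding to coregulator peptide SRC2-3. Compounds and controls pin-transferred, then read after 2 h incubation at ambient room temperature.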
The depositor's hits bear a star; u = inconclusive; x = not tested or not shown; ! = repeats disagree; [ ] = dose if it differs, or a comment. In the library only some 4.2% were active in any assay of this set; here they are far more common. The call rests on the fitted dose curve; in most records, active means well fitted curve in the direction sought with a large enough effect; inconclusive means small, poorly fitted or top-dose-only effect, or another doubt; inactive means no such curve, though single readings can be large; an effect the other way counts as inactive or inconclusive. Unless noted, on the % scale 0 is the no-effect control and ±100 the full control effect; potency means the concentration at half of the fitted maximal effect.

SMILES	PLK1 PBD inh	Sfp PPTase inh	ALOX12 inh	VDR inhibitor
O=C1CN(CC(=O)Nc2ccc(SC(F)F)cc2)CCN1	u	4%	2%	0%
Cc1ccccc1OCC(=O)NNC(=O)CSc1nc(N)cc(N)n1	21µM*	-11%	-12%	-5%
CCn1c2ccccc2c2cc(CN3CCN(Cc4cc(OC)ccc4O)CC3)ccc21	-7%	50µM*	u	u
O=C(O)c1ccc(S(=O)(=O)/N=C2\C=C(Nc3ccccc3F)C(=O)c3ccccc32)cc1	30µM*	u	u	32µM*
CC(C)(C)NC(=S)NC(=O)C12CCC3CC(CC(C3)C1)C2	-8%	3%	32µM*	-2%
COc1cc2nc(C)n(CC(=O)NC3CCCc4c3[nH]c3ccccc43)c(=O)c2cc1OC (stereo not given)	x	x	45µM*	x
CC(=O)Nc1ccc(OC(=O)c2cc3ccccc3oc2=O)cc1	0%	10%	475%	18%
O=C1c2ccccc2C(=O)N1Cc1nc2ccccc2c(=O)n1Cc1ccco1	1%	10%	x	-12%
O=Nc1ccc2oc(=O)ccc2c1	x	x	x	13µM*
O=C(O)c1ccc(-c2ccc(/C=c3/sc4nc5ccccc5n4c3=O)o2)cc1Cl	-26%	50µM*	-46%	u
CCOC(=O)CNC(=O)c1cccnc1	24µM*	8%	-5%	-4%
O=C(NCCc1ccccc1)C1CCN(S(=O)(=O)c2cccnc2)CC1	5%	1%	41%	-11%
COC(=O)c1sc2nc3c(c(-c4cccs4)c2c1N)CCCC3	-13%	79µM*	-26%	16%
O=S(=O)(Cc1ccc(Cl)cc1)Oc1ccc(Cl)cc1	10%	x	11%	7%
COC(=O)c1c(NC(=O)CN2CCN(C(=O)c3ccco3)CC2)c2c(C)cccc2n1C	-2%	20µM*	-10%	-5%
O=C(Cc1cccs1)N(Cc1ccco1)C1CC1	x	x	14µM*	x
CC(C)c1nc(Cl)c(C#N)c2c1CSC(C)(C)C2	-8%	-3%	0%	-3%
Cc1ccc(N=C2NC(=O)CS2)c(C)c1	-2%	-1%	-26%	1%
CCOc1ccc(Oc2nc(Nc3ccc(C)cc3)nc(N(C)C)n2)nn1	21µM*	-10%	-16%	-11%
Cc1nn(C)c(C(=O)Sc2ccccc2)c1[N+](=O)[O-]	u	-9%	0%	-28%
COc1cccc(-c2nc3cnccn3c2NCCC(=O)N2CCN(C(C)C)CC2)c1	x	x	-16%	x
COc1cccc(CNc2ncc(-c3ccc(Br)cc3)n2C)c1	x	x	8.9µM*	12%
COC(=O)[C@H](CC(C)C)N1Cc2cc(OC)cc(OC)c2-c2ccccc2S1(=O)=O	-19%	x	25µM*	-20%
CC(C)=C1C(=O)C(c2ccccc2)=C2CN3C(=O)N(CCc4ccccc4)C(=O)[C@]3(Cc3ccc(C(F)(F)F)cc3)[C@H]21	x	32%	x	x
COc1ccc(C(=O)C(Br)C(=O)c2ccc(OC)cc2)cc1	x	x	6.3µM*	x
SMILES	PLK1 PBD inh	Sfp PPTase inh	ALOX12 inh	VDR inhibitor
O=C1NCCN(CC2CCN(CCc3ccccc3)CC2)C1=O	-15%	x	-1%	x
Cc1cc(C)c(NC(=O)CNC(=O)CNC(=O)C2CCCCC2)c(C)c1	-16%	x	-4%	-2%
CN1CCN(c2cc(-c3ccc(N(C)C)cc3)ncn2)CC1	x	-1%	-21%	2%
CC(Oc1ccccc1)C(=O)Nc1nc(-c2ccccn2)cs1 (stereo not given)	-25%	x	11%	7%
COc1ccc(N(C)S(=O)(=O)c2cccc(C(=O)N3CCN(c4ccccc4)CC3)c2)cc1	1%	x	-2%	10%
COc1ccc(S(=O)(=O)n2nc(OC(=O)c3ccncc3)cc2N)cc1	27µM*	-5%	2%	u
CCSC1=C(C#N)C(c2ccccc2C)CC(=O)N1 (stereo not given)	2%	18%	3%	-5%
Cc1ccc(NC(=O)c2nc[nH]c2C(=O)NCCCNC(=O)c2[nH]cnc2C(=O)Nc2ccc(C)cc2)cc1	-7%	x	x	-2%
Cc1ccccc1-c1nc(-c2ccccn2)no1	-4%	8%	-12%	12%
CC(=O)N(C)/C=C1\Sc2ccccc2C1=O	-6%	4%	35µM*	1%
Cc1ccc(N2CCN(C(=O)c3cccs3)CC2)cc1C	-16%	50µM*	-11%	9%
Cc1ccc(C(C)C)c(OCc2ccc(-c3nnco3)cc2)c1	-8%	50µM*	282%	20%
CNS(=O)(=O)c1ccc(NC(=S)Nc2ccc3c(c2)OCO3)cc1	19µM*	45µM*	u	-18%
CN(C)S(=O)(=O)c1ccc(C(=O)NCC2CC2(Cl)Cl)cc1 (stereo not given)	24µM*	-1%	28%	u
COc1ccc(C(=O)Nc2cc(C(=O)c3ccccc3)c(C)oc2=O)cc1	-14%	10µM*	u	32µM*
CCOC(=O)c1[nH]c(C)c(CC(C)C)c1C	-6%	-3%	x	13%
O=C(O)CC(Cn1[nH]nnc1=S)c1ccccc1 (stereo not given)	u	40µM*	u	-8%
COc1ccc2oc(/C=C/N(C)C)c(C(=O)c3ccc(Cl)cc3)c2c1	-8%	-6%	7.1µM*	18%
CCOc1ccc(NC(=O)c2nnn3c2COC(c2ccc(Cl)cc2)C3)cc1 (stereo not given)	x	x	45µM*	x
CC1CCN(C(=O)C(=O)N2CCN(c3nc(-c4ccco4)c4c(c3C#N)CCCC4)CC2)CC1	x	x	32µM*	x
COc1ccc(CNC(=O)c2nnn3cc(C)[nH]c(=O)c23)cc1	x	x	36%	x
COC(=O)c1ccc(C(=O)O)nc1	-8%	79µM*	0%	-6%
Cc1ccc(NC(=O)Cn2c(CCC(=O)O)ccc2-c2ccc(Cl)cc2)cc1	-19%	4%	81%	-12%
Cc1ccc(CC(=O)Nc2ccc(N(C)C)cc2)cc1	x	x	20µM*	x
CCOc1ccc(N2C(=O)/C(=C/c3cccs3)N(C)C2=S)cc1	-2%	-10%	0%	-5%
SMILES	PLK1 PBD inh	Sfp PPTase inh	ALOX12 inh	VDR inhibitor
O=C(Cc1ccccc1)NO	x	24%	x	-2%
Cc1c(C(=O)OCC(=O)Nc2c(C)n(C)n(-c3ccccc3)c2=O)cccc1[N+](=O)[O-]	21µM*	1%	0%	8%
Cc1ccc(NC(=O)c2n[nH]c(=O)c3ccccc23)cc1F	x	x	-11%	x
COc1ccc(OC)c(C2=NS(=O)(=O)N(C)C(C(=O)Nc3ccc(F)cc3F)=C2)c1	30µM*	6%	-29%	u
O=C1CN(C(=O)CCC(=O)N2CCC(Cc3nncn3-c3ccccc3)CC2)c2ccccc2N1	x	x	11%	x
O=c1[nH]c2cc3c(cc2cc1CN(Cc1cccnc1)Cc1nnnn1Cc1ccco1)OCCO3	-21%	16µM*	-11%	-4%
CCC(C)N(C(=O)COc1ccc(Br)cc1C=O)C1CCS(=O)(=O)C1 (stereo not given)	-9%	x	-4%	-9%
CCC(=O)Nc1ccc(Cl)c(NC(=S)NC(=O)COc2ccccc2)c1	27µM*	-2%	-7%	3%
COc1ccc(NS(=O)(=O)c2cc(NC(=O)[C@H](C)NC(N)=O)ccc2N2CCCC2)cc1	-10%	x	u	-18%

Assay outcomes as filed in PubChem.
